Source: PubChem BioAssay
Hits are enriched below; roughly 18% of the tested compounds scored in any of these assays.
IL-1B inflam inh: blocks inflammasome-driven IL-1 beta release. THP-1 LPS/ATP IL-1B secretion, AlphaLISA, 16 h; stronger effect = lower value. activity change, % at 57.5 µM. 360,000 tested, 4.7% active. AID 743279; in the data active = activity change below about -50%; inconclusive = mostly about -30% to -49%
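THP-1 cells pretreated 1 hr with compounds (up to 57.5 uM final), then stimulated with LPS (250 ng/mL final) plus ATP (1.25 mM final); secreted IL-1B measured by AlphaLISA after 16 hr, decreased signal indicating inhibition.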
TDP1 cell CPT: growth inhibition of DT40 Tdp1-/-;hTDP1 cells with camptothecin (screen for TDP1 inhibitors) | chicken DT40 Tdp1-/-;hTDP1 cells + 20 nM CPT, ATP luminescence, 48 h | Potency, µM (top dose mostly 46.2 µM), inactives show top-dose activity change, negative = growth inhibition, usual class: inhibitors | 420,000 tested, 12% active | AID 686979; note: potency is the fitted concentration of half-maximal effect; nearly all actives have a fitted effect of over 55% in size
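Cell growth measured by CellTiter-Glo luminescence after a minimum 48 h, 37 C compound exposure with 20 nM CPT in Tdp1-knockout DT40 cells stably expressing hTDP1, seeded 400/well; qHTS titration format.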
TDP1 cell noCPT: qHTS for Inhibitors of human tyrosyl-DNA phosphodiesterase 1 (TDP1): qHTS in cells in absence of CPT | 420,000 tested, 15% active | AID 686978, 2013 | Potency, µM (highest dose often 46.2 µM), inactives show at the highest dose activity change, negative = growth inhibition, most hits filed as inhibitors | DT40 Tdp1-/- hTDP1 cells, no CPT, ATP luminescence, 48 h; note: potency is the fitted concentration of half-maximal effect; nearly all actives have a fitted effect of over 55% in size
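Seeded 400 DT40-hTDP1 cells/well (vehicle DMSO, no 20 nM CPT); pinned compounds; ≥48 hr at 37 °C; CellTiter-Glo luminescence as viability measure.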
Gal4-VP16 FLuc: counter-screen for ROR gamma inhibitors: Gal4-VP16 reporter. Drosophila S2 Gal4-VP16 UAS-luciferase, luminescence, 20 h. Potency, µM (highest dose often 53.6 µM), inactives show at the highest dose activity, negative = inhibition, actives largely listed as inhibitors. AID 2546. 310,000 tested, 3.5% active;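 note: Gal4-VP16 expression switched on by copper sulfate through the metallothionein promoter; potency is the fitted concentration of half-maximal effect; nearly all actives have a fitted effect of over 50% in size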
RORg inh: inhibitors of mouse ROR gamma transcriptional activity; P51450; Drosophila S2 Gal4-RORgamma UAS-luciferase reporter, 20 h; Potency, µM (highest dose often 53.6 µM), without a hit: at the highest dose activity change, negative = inhibition, most hits filed as inhibitors; 310,000 tested, 5.4% active; note: potency is the fitted concentration of half-maximal effect; nearly all actives have a fitted effect of over 60% in size
Target sequence (P51450 whole entry, looked up, the tested form may be a part): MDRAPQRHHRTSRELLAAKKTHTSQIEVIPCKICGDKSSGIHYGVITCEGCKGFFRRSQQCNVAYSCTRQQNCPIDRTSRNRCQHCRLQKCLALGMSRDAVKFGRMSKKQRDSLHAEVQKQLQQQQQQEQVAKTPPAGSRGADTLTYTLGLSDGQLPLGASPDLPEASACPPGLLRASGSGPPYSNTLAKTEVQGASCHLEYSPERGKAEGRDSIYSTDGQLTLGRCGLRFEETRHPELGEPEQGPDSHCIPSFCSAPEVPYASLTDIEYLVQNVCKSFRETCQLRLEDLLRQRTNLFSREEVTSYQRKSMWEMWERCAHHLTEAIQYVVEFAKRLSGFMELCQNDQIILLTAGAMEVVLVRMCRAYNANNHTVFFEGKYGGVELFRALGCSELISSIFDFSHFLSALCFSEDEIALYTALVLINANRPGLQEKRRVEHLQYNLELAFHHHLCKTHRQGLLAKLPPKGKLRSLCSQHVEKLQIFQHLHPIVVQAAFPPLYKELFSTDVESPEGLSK
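Luminescence from a UAS-regulated Photinus luciferase reporter in stably transfected Drosophila Schneider cells is measured; decreased signal marks ROR gamma inhibition. Fusion expression is induced by 700 uM copper sulfate for 20 hr.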
LDHA block: LDHA (human) enzyme inhibition; AID 1347041; purified LDHA, NADH/diaphorase-resazurin fluorescence; stronger effect = lower value; activity change, % (values are at about 110 or 230 µM); P00338; 480,000 tested, 0.15% active; in the data active = activity change below about -30%; inconclusive = mostly about -25% to -30%;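 note: plate controls were DMSO wells for no effect and wells without enzyme for full effect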
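Remaining NADH was detected by diaphorase (0.133 mg/mL) converting 37 µM resazurin to fluorescent resorufin, read at 0 and 20 minutes. The preceding 5-minute room-temperature reaction used 2 nM LDHA, 0.2 mM sodium pyruvate and 0.06 mM NADH at pH 7.4.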
* = called active by the depositor; ? = inconclusive; / = no result given; [ ] = remark or other dose. Unless noted, calls come from the whole dose curve; as a rule, active = well fitted curve in the direction sought with a large enough effect; inconclusive = small, poorly fitted or top-dose-only effect, or another doubt; inactive = no such curve, though single readings can be large; an effect the other way counts as inactive or inconclusive. Unless noted, % is set by controls: 0 for no effect and ±100 for the full control effect.

SMILES	IL-1B inflam inh	TDP1 cell CPT	TDP1 cell noCPT	Gal4-VP16 FLuc	RORg inh	LDHA block
O=C(Nc1ccccc1F)c1cnc(N2CCCCC2)c2ccccc12	/	16µM*	23µM*	/	/	3
C=CCNc1nc(-c2sc(NC(=O)C(C)(C)C)nc2C)c(-n2cc(-c3ccccc3)nn2)s1	-1	21µM*	15µM*	/	/	1
CON(C)c1nc(OCCNC(=O)OCc2ccc(Cl)cc2Cl)nc(N(C)C)n1	45	16µM*	8.2µM*	-4%	18%	-8
O=C1c2ccccc2C(=O)N1c1ncccn1	27	-7%	-7%	2%	0%	-4
Cc1c(C(=O)NCc2cccnc2)sc2ncn(CC(=O)N3CCCCC3C)c(=O)c12 (stereo unspecified)	27	-9%	-19%	7%	13%	-9
CC(C)c1ccc(-c2nonc2NC(=O)c2cc(=O)c3cc(Cl)ccc3o2)cc1	/	/	/	/	/	0
COc1ccc(OC)c(S(=O)(=O)Nc2cc(C(=O)NC(C)C)ccc2N2CCNCC2)c1	/	/	/	/	/	3
COCCn1c(=O)[nH]c2cc(C(=O)N3CCN(c4ccc(F)cc4)CC3)ccc2c1=O	/	?	?	/	/	-17
COc1ccc(/C=C2\Oc3cc(OC(=O)N4CCOCC4)ccc3C2=O)cc1	-1	18µM*	13µM*	-3%	?	-1
FC(F)(F)Oc1ccc(NC(=S)Nc2ccccc2N2CCOCC2)cc1	21	?	16µM*	?	7.9µM*	-2
CC(C)c1nc(SCC(=O)Nc2ccc(N3CCOCC3)cc2)c2ccccc2n1	0	15µM*	?	-1%	-44%	-3
COc1ccc(-c2nnc(SCC(=O)NCc3ccccc3CN3CCOCC3)n2C)cc1	/	/	/	/	/	-6
O=[N+]([O-])c1cc(Cl)ccc1NCCNc1ncc(C(F)(F)F)cc1Cl	-23	-11%	-9%	?	?	-2
COc1cc(OC)nc(Nc2nc(C(N)Cc3ccccc3)cs2)n1 (stereo unspecified)	0	?	18µM*	/	/	2
CCN(CC)c1ccc(/C=N/N=C(c2ccccc2)c2ccccc2)c(O)c1	-23	?	21µM*	20µM*	?	1
Cc1ccc(-c2cnc(SCC(=O)Nc3cccc(Cl)c3)o2)cc1C	/	/	/	/	/	-5
CC(C)C(c1nnnn1C1CCCCC1)N1CCc2ccccc21 (stereo unspecified)	5	?	?	-5%	-18%	6
CN(C)C(=O)c1ccc(-c2ccc3ncnc(Nc4ccccc4)c3c2)cc1	/	?	1.5µM*	3%	-28%	/
Fc1ccccc1COc1ccc(Br)cc1CNCc1ccncc1	-22	?	?	?	?	1
Cc1ccc(C(=O)Nc2ccc(CCC(=O)N(C)C)cc2)cc1	/	/	/	/	/	0
O=S(=O)(NCCNCC=Cc1ccc(Br)cc1)c1cccc2cnccc12	/	10µM*	14µM*	/	/	?
O=c1cc(O)c2sc3nc(C45CC6CC(CC(C6)C4)C5)cc(C(F)(F)F)c3c2[nH]1	/	/	/	/	/	3
COc1ccc(CN(C(=O)/C=C/c2ccccc2Cl)C2CCS(=O)(=O)C2)cc1 (stereo unspecified)	0	?	23µM*	-3%	?	-13
CCN(CC(=O)N(CC(C)C)c1c(N)n(CC(C)C)c(=O)[nH]c1=O)Cc1nc2ccccc2c(=O)[nH]1	3	-17%	-27%	?	4µM*	1
Cc1ccc(C)c(NC(=O)COC(=O)Cn2cnc3c2c(=O)n(C)c(=O)n3C)c1	/	/	/	/	/	3
SMILES	IL-1B inflam inh	TDP1 cell CPT	TDP1 cell noCPT	Gal4-VP16 FLuc	RORg inh	LDHA block
O=C1NC[C@H](Cc2ccc(O)cc2)N(C[C@@H]2CCCN2C[C@H](Cc2ccc(O)cc2)N2C[C@H](Cc3ccccc3)N(CC3CCCCC3)C(=O)C2=O)C1=O	0	-13%	-18%	/	/	0
Cc1csc(NC(=O)c2ccc(Cl)cc2[N+](=O)[O-])n1	0	-13%	?	-2%	?	-3
Cc1cccc(NC(=S)NNC(=O)c2ccc(O)cc2O)c1C	9	24%	2%	20µM*	7.9µM*	2
Cn1ncc2nc(SCC(=O)Nc3ccc(Br)cc3F)n(Cc3ccccc3)c(=O)c21	/	?	?	/	/	-19
CC(C)(C)C(=O)N1CCC[C@H]1C(O)(c1ccccc1)c1ccccc1	0	?	?	22µM*	?	-1
Cc1ccc(NC(=S)C2=C(O)c3sccc3N(C)S2(=O)=O)cc1	13	?	?	16µM*	13µM*	6
Cc1ccc(NC(=O)CC(=O)Nc2ccc(C)cc2C)c(C)c1	11	-11%	0%	-5%	-8%	-2
Cc1ccc2nc(N(CCN(C)C)C(=O)c3ccc4ccccc4c3)sc2c1	-23	?	?	-2%	12%	1
CC1=CC(=Nc2c(C)n(C)n(-c3ccccc3)c2=O)C=CC1=O	/	/	/	-14%	-5%	/
O=C1N[C@@H](c2ccccc2)COC(=O)[C@H](Cc2ccc(F)cc2)C/C=C\C[C@H]1CC(=O)N(CCO)Cc1ccccc1	-22	-2%	-10%	/	/	1
COc1ccc(/C=C/c2ccc3c(Br)ccc(O)c3n2)cc1	103	10µM*	21µM*	3.5µM*	3.2µM*	-2
COc1ccc(Cl)cc1NC(=O)c1noc2c1CCCC2	12	-11%	-3%	5%[10 µM]	21%	-12
COc1ccc(OC)c(-c2cc(C(=O)N/N=C/c3ccc(F)cc3)c3ccccc3n2)c1	/	5.2µM*	1µM*	/	/	-3
O=C(c1cc2ccccc2cc1O)N1CCN(c2ccc([N+](=O)[O-])cc2)CC1	0	29µM*	15µM*	/	/	-2
O=C(/C=C/c1ccccc1)NC(NC(=S)Nc1ccc(C(=O)O)cc1)C(Cl)(Cl)Cl (stereo unspecified)	14	-5%	-7%	3%	-1%[10 µM]	-5
O=C(Nc1nn[nH]n1)c1cc(-c2ccccc2)nc2ccccc12	/	/	/	/	/	-5
Cc1cccc(OCC(O)Cn2cnc3c2c(=O)n(C)c(=O)n3C)c1 (stereo unspecified)	/	/	/	/	/	-4
COCCNC(=O)c1ccc2c(c1)ncn2-c1cccc(C)c1	-11	16µM*	?	29%	6%	0
CCOc1cc(CNCc2ccncc2)cc(Br)c1OCc1ccc(F)cc1	-84*	10µM*	11µM*	-24%	?	2
COc1cc(OC)c2nc(C)c3c(c2c1)N(c1ccc(O)cc1)CC3	/	?	16µM*	-14%	4%	9
COc1ccccc1Nc1nc(-c2sc(NC(=O)c3ccco3)nc2C)cs1	-12	16µM*	15µM*	-4%	10%	4
CCSC1=N/C(=C\c2ccccc2)C(=O)N1c1ccc(OC)cc1	-5	?	21µM*	-5%	10%	-4
CC(C)N(c1ccccc1)c1ccc(NC(=O)CCl)cc1	-100*	16µM*	2.6µM*	?	?	1
COc1ccc(Br)cc1/C=N/N1C(=O)CSC1=S	28	?	?	-24%	14µM*	0
O=C(OCc1cccc(Cl)c1)c1ccc(C2Nc3ccccc3S(=O)(=O)N2)cc1 (stereo unspecified)	/	/	/	/	/	-8
